Compound activity as filed in PubChem BioAssay.
This is a sample that favours compounds with a hit; in the whole collection about 2.9% have one here.
MEKK3 PB1 HTS – MEKK3-MEK5 PB1 interaction, increase or decrease; Q99759; binding response (% of control), % at 10 µM; bead-based flow cytometry, Alexa488-MEK5 binding to MEKK3; actives lie on both sides; 0 = blocked by unlabeled MEK5, 100 = vehicle; AID 1529; actives 1.4% (n = 290,000);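 active means binding response more than 3 SD above or below the average of its plate-row segment, actives on both sides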;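 further: Alexa488 bead fluorescence after subtracting the streptavidin-only scavenger bead signal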
Target sequence (Q99759 whole entry, looked up): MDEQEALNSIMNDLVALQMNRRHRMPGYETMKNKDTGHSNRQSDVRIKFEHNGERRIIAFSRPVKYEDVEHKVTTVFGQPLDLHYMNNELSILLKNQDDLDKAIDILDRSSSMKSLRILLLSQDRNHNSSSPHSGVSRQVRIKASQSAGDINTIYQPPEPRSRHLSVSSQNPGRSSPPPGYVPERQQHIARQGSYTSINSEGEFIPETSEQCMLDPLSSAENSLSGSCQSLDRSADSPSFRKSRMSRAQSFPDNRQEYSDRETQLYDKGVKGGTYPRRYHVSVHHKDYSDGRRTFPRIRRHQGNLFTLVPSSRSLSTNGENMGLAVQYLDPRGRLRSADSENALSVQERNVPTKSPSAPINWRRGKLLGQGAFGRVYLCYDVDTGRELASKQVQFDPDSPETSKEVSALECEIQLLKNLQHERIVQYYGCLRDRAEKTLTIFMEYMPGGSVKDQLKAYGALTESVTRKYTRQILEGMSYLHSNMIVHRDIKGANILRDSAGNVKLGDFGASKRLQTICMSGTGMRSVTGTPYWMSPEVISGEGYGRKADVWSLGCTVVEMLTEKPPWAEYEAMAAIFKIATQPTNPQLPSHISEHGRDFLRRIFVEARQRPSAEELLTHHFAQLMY
MEKK2 WT-MEK5 – raises or lowers MEK5 binding to wildtype human MEKK2 PB1 domain; bead flow cytometry, Alexa488-MEK5 binding to MEKK2 WT; actives lie on both sides; binding response (% of control), % at 10 µM; actives 1.1% (n = 290,000); AID 1531; in the data active means binding response below about 67% or above about 130%
CRFR2-BP ag – agonists of human CRF-binding protein/CRF-R2 receptor complex; HEK293 CRF-R2/CRF-BP, calcium dye fluorescence (FLIPR); percent of saturating CRF peptide response; activation, % at 13.2 µM; actives 0.46% (n = 350,000); AID 588473;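 active means activation of at least 50%, plus an integration ratio under a set limit after plate pattern correction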
ABCB6 inh 2 – inhibitors of human ABC transporter ABCB6; AID 602162; actives 0.19% (n = 360,000); Q9NP58; fluorescence ratio to DMSO, % at 10 µM; K562-ABCB6 porphyrin accumulation, flow cytometry, 1 h; hits give low values;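 active means fluorescence ratio to DMSO below 75%, the collection mean minus 3 SD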;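 further: signal is porphyrin accumulated inside mitochondria; lower ratio means ABCB6 inhibition with less porphyrin fluorescence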
CRFBP-R2 block – blocks CRF-induced signaling of the CRF-BP/CRF-R2 complex. HEK293 CRF-R2/CRF-BP, CRF-induced calcium fluorescence. inhibition, % at 11.8 µM. actives 0.59% (n = 350,000);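 active means inhibition of the ligand-induced calcium signal above about 50% at the single tested concentration, limit read from the data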
MEKK2 mut-MEK5 – signal of MEK5 binding to mutant human MEKK2 PB1 domain; bead flow cytometry, Alexa488-MEK5 binding to MEKK2 mutant; percent response, % at 10 µM; actives 0.35% (n = 290,000); in the data active means percent response above about 24%, passing the limit was not always enough
Large screens that a line does not name were inactive; [ ] = dose if it differs, or a comment.

Cc1cc(N2CCN(C)CC2)nc2ccc(NC(=S)NCCN3CCc4ccccc4C3)cc12	MEKK2 WT-MEK5 158
CCCCc1c(O)nc(SCC(=O)Nc2ccc(OC)cc2)n(-c2ccc(C)c(C)c2)c1=O	none (no result: MEKK3 PB1 HTS, MEKK2 WT-MEK5, MEKK2 mut-MEK5)
COCCn1c(C)cc(C(=O)COC(=O)c2cc3c(s2)CCC3)c1C	CRFBP-R2 block 64
O=C(c1cccc(NS(=O)(=O)c2ccc(F)c(F)c2)c1)N1CCN(C(c2ccccc2)c2ccccc2)CC1	CRFBP-R2 block 61.8
CCN(CC)S(=O)(=O)c1cc(OC)c(Cl)cc1Cl	none
Cc1cc(C(=O)COC(=O)C2=COCCO2)c(C)n1-c1ccc2c(c1)OCO2	none
CCC(C)(C)c1ccc(OCCCC[n+]2cccc(C)c2C)c(C(C)(C)CC)c1	MEKK2 WT-MEK5 170
Cc1ccc(C(=O)NCCCNC(=O)c2ccccc2F)cn1	none
CC(C)(C)c1ccc(C(=O)CS(=O)(=O)c2ccccc2)cc1	CRFBP-R2 block 77
N#Cc1cccc(NCC(=O)Nc2ccc3c(c2)OCCO3)c1	CRFBP-R2 block 80
Cc1ccc(S(=O)(=O)NC(=O)COc2ccccc2C)c(C)c1	none
Cc1ccccc1NC(=O)COC(=O)COc1ccc2ccc(=O)oc2c1	none (no result: MEKK3 PB1 HTS, MEKK2 WT-MEK5, MEKK2 mut-MEK5)
Cc1cc(NC(=O)/C=C/c2ccccc2Cl)n(-c2nc3ccccc3[nH]2)n1	MEKK3 PB1 HTS 150
CC1C(=O)C(C)C(c2ccccc2)N(N=O)C1c1ccccc1 (stereo not drawn)	none (no result: MEKK3 PB1 HTS, MEKK2 WT-MEK5, MEKK2 mut-MEK5)
COC(=O)C1=C(C(=O)c2ccccc2)C(c2ccc(O)c(OC)c2)n2nnnc2N1 (stereo not drawn)	CRFBP-R2 block 98
CCCCn1c(NC(=O)c2ccco2)c(S(=O)(=O)c2ccc(C)cc2)c2nc3ccccc3nc21	none
O=C(O)c1nn(CC(=O)N2CCN(c3ncc(C(F)(F)F)cc3Cl)CC2)c(=O)c2ccccc12	none
Cc1ccc(S(=O)(=O)N(CCCO)Cc2cc3c(C)ccc(C)c3[nH]c2=O)cc1	MEKK2 WT-MEK5 -2.0
O=C(CSc1nnc(COc2ccc(Cl)cc2)o1)N1CCCCC1	none
COc1cccc(CN2C(=O)C(C)N(C(=O)c3ccccc3)c3ccccc32)c1 (stereo not drawn)	CRFBP-R2 block 116
CCS(=O)(=O)Nc1ccc(C2=NN(S(=O)(=O)CC)C(c3cccs3)C2)cc1 (stereo not drawn)	MEKK3 PB1 HTS 7.0[inhibitor] (no result: MEKK2 WT-MEK5)
Clc1ccc(/C=C/c2nc(Cl)c(-c3ccc(Cl)cc3)c(Cl)n2)cc1	none
O=C1[C@H](c2ccccc2)[C@@H](c2ccccc2)N1c1ccncc1	none (no result: MEKK3 PB1 HTS, MEKK2 WT-MEK5, MEKK2 mut-MEK5)
Cc1sc2ncnc(Sc3ccccc3C(=O)Nc3ccc(Br)cc3)c2c1C	none
O=C(NCc1ccccc1CN1CCCC1)c1ccc(Cl)c(N2CCCC2=O)c1	none (no result: MEKK3 PB1 HTS, MEKK2 WT-MEK5, MEKK2 mut-MEK5)
Cc1noc(C)c1COC(=O)c1cc(C)n(-c2ccccc2)c1C	CRFBP-R2 block 50
O=C(NCc1ccco1)C1CC(c2ccccc2O)=NO1 (stereo not drawn)	CRFR2-BP ag 77
Cc1cc([N+](=O)[O-])ccc1NCc1ccccc1[N+](=O)[O-]	CRFBP-R2 block 91
COc1ccc(C2C(C(=O)c3cccs3)=C(O)C(=O)N2c2nncs2)cc1 (stereo not drawn)	CRFR2-BP ag 265
CC(=O)NS(=O)(=O)c1ccc2c(c1)C(=O)c1cc(S(=O)(=O)NC(C)=O)ccc1-2	MEKK2 WT-MEK5 -8.0
Cc1ccc(/C=C2\SC(=S)N(C3CCS(=O)(=O)C3)C2=O)o1 (stereo not drawn)	none
CC(C)N(C(=O)C1CC(=O)OC12CCCCC2)C(C)C (stereo not drawn)	none
COc1ccc(C(=O)/C(C#N)=N/Nc2ccccc2[N+](=O)[O-])cc1	CRFBP-R2 block 61
COC(=O)c1ccc(CSc2nc3scc(-c4cccs4)c3c(=O)[nH]2)o1	ABCB6 inh 2 59
Cc1ccc2nc(NCCc3ccccc3)c3nncn3c2c1	none
O/C=c1\ccc2cccc3nc(C(F)(F)F)nc1c23	CRFR2-BP ag 97
